# The sample as a whole holds a higher share of the strongest signals than the screen did.
# B1: DCL-1 (Homo sapiens), Q8IX05 (protein)
# chain: MLRAALPALLLPLLGLAAAAVADCPSSTWIQFQDSCYIFLQEAIKVESIEDVRNQCTDHGADMISIHNEEENAFILDTLKKQWKGPDDILLGMFYDTDDASFKWFDNSNMTFDKWTDQDDDEDLVDTCAFLHIKTGEWKKGNCEVSSVEGTLCKTAIPYKRKYLSDNHILISALVIASTVILTVLGAIIWFLYKKHSDSRFTTVFSTAPQSPYNEDCVLVVGEENEYPVQFD
# Experiments:
# Assay in all cases: glycan array binding signal (z-score within array); higher = stronger binding
# Conditions in all cases: glycan notation: IUPAC condensed, linker removed
# [1] = biological target: Fuc(a1-2)Gal(b1-3)GlcNAc(b1-2)Man(a1-3)[Fuc(a1-2)Gal(b1-3)GlcNAc(b1-2)Man(a1-6)]Man(b1-4)GlcNAc(b1-4)GlcNAc
# Outline: (§1)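 Columns mapping to the same glycan were averaged after glycan names were converted to IUPAC-condensed notation. The data come from 3228 arrays in the Consortium for Functional Glycomics database, limited to those with an available protein sequence. Binding is reported as a within-array Z-score averaged across arrays of one protein sequence and across linkers.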
# [2] = biological target: Fuc(a1-2)Gal(b1-3)GlcNAc(b1-3)Gal(b1-4)Glc
# Outline: as §1
# [3] = biological target: Fuc(a1-2)Gal(b1-3)GlcNAc(b1-3)[Fuc(a1-3)[Gal(b1-4)]GlcNAc(b1-6)]Gal(b1-4)Glc
# Outline: as §1
# [4] = biological target: Fuc(a1-2)Gal(b1-3)[Fuc(a1-4)]GlcNAc(b1-2)Man(a1-3)[Fuc(a1-2)Gal(b1-3)[Fuc(a1-4)]GlcNAc(b1-2)Man(a1-6)]Man(b1-4)GlcNAc(b1-4)GlcNAc
# Outline: as §1
# [5] = biological target: Fuc(a1-2)Gal(b1-4)Glc
# Outline: as §1
# [6] = biological target: Fuc(a1-2)Gal(b1-4)GlcNAc(b1-2)[Fuc(a1-2)Gal(b1-4)GlcNAc(b1-4)]Man(a1-3)[Fuc(a1-2)Gal(b1-4)GlcNAc(b1-2)Man(a1-6)]Man(b1-4)GlcNAc(b1-4)GlcNAc
# Outline: as §1
# [7] = biological target: Fuc(a1-2)Gal(b1-4)[Fuc(a1-3)]GlcNAc(b1-3)GalNAc
# Outline: as §1
# [8] = biological target: Fuc(a1-2)[Gal(a1-3)]Gal(b1-3)GlcNAc
# Outline: as §1
# [9] = biological target: Fuc(a1-2)[Gal(a1-3)]Gal(b1-4)GlcNAc
# Outline: as §1
# [10] = biological target: Fuc(a1-2)[GalNAc(a1-3)]Gal(b1-3)GlcNAc(b1-2)Man(a1-3)[Fuc(a1-2)[GalNAc(a1-3)]Gal(b1-3)GlcNAc(b1-2)Man(a1-6)]Man(b1-4)GlcNAc(b1-4)[Fuc(a1-6)]GlcNAc
# Outline: as §1
# [11] = biological target: Fuc(a1-2)[GalNAc(a1-3)]Gal(b1-4)GlcNAc
# Outline: as §1
# [12] = biological target: Fuc(a1-2)[GalNAc(a1-3)]Gal(b1-4)GlcNAc(b1-2)Man(a1-3)[Fuc(a1-2)[GalNAc(a1-3)]Gal(b1-4)GlcNAc(b1-2)Man(a1-6)]Man(b1-4)GlcNAc(b1-4)GlcNAc
# Outline: as §1
# [13] = biological target: Fuc(a1-3)[Gal3S(b1-4)]GlcNAc6S
# Outline: as §1
# [14] = biological target: Gal(a1-3)Fuc(a1-2)Gal(b1-4)GlcNAc(b1-3)[Gal(a1-3)Fuc(a1-2)Gal(b1-4)GlcNAc(b1-6)]GalNAc
# Outline: as §1
# [15] = biological target: Gal(a1-3)Gal(b1-4)GlcNAc
# Outline: as §1
# [16] = biological target: Gal(a1-3)[Gal(a1-4)]Gal(b1-4)GlcNAc
# Outline: as §1
# [17] = biological target: Gal(a1-4)Gal(b1-4)Glc
# Outline: as §1
# [18] = biological target: Gal(a1-4)Gal(b1-4)GlcNAc
# Outline: as §1
# [19] = biological target: Gal(a1-4)Gal(b1-4)GlcNAc(b1-3)Gal(b1-4)Glc
# Outline: as §1
# [20] = biological target: Gal(b1-3)GlcNAc(b1-2)[Gal(b1-3)GlcNAc(b1-6)]Man(a1-6)[Gal(b1-3)GlcNAc(b1-2)Man(a1-3)]Man(b1-4)GlcNAc(b1-4)GlcNAc
# Outline: as §1
# [21] = biological target: Gal(b1-3)GlcNAc(b1-3)Gal(b1-4)GlcNAc
# Outline: as §1
# [22] = biological target: Gal(b1-4)Gal
# Outline: as §1
# [23] = biological target: Gal(b1-4)Glc6S
# Outline: as §1
# [24] = biological target: Gal(b1-4)GlcNAc(b1-3)Gal(b1-4)GlcNAc
# Outline: as §1
# [25] = biological target: Gal(b1-6)Gal
# Outline: as §1
# [26] = biological target: Gal3S(b1-4)[Fuc(a1-3)]Glc6S
# Outline: as §1
# [27] = biological target: Gal4S(b1-4)GlcNAc
# Outline: as §1
# [28] = biological target: Gal6S(b1-4)Glc
# Outline: as §1
# [29] = biological target: GalNAc(b1-3)Gal
# Outline: as §1
# [30] = biological target: GalNAc(b1-4)Gal(b1-4)Glc
# Outline: as §1
# [31] = biological target: Glc(b1-4)Glc
# Outline: as §1
# [32] = biological target: Glc(b1-6)Glc
# Outline: as §1
# [33] = biological target: GlcNAc(a1-6)Gal(b1-4)GlcNAc
# Outline: as §1
# [34] = biological target: GlcNAc(b1-2)[GlcNAc(b1-4)]Man(a1-3)[GlcNAc(b1-4)][GlcNAc(b1-2)[GlcNAc(b1-6)]Man(a1-6)]Man(b1-4)GlcNAc(b1-4)GlcNAc
# Outline: as §1
# [35] = biological target: GlcNAc(b1-4)Gal(b1-4)GlcNAc
# Outline: as §1
# [36] = biological target: Man(a1-2)Man(a1-3)[Man(a1-2)Man(a1-6)]Man(a1-6)[Man(a1-2)Man(a1-2)Man(a1-3)]Man(b1-4)GlcNAc(b1-4)GlcNAc
# Outline: as §1
# [37] = biological target: Man(a1-3)[Man(a1-6)]Man(a1-6)[Man(a1-2)Man(a1-3)]Man(b1-4)GlcNAc(b1-4)GlcNAc
# Outline: as §1
# [38] = biological target: Neu5Ac(a2-3)Gal(b1-3)GalNAc(b1-3)Gal(a1-4)Gal(b1-4)Glc
# Outline: as §1
# [39] = biological target: Neu5Ac(a2-3)Gal(b1-3)GlcNAc(b1-3)GalNAc
# Outline: as §1
# [40] = biological target: Neu5Ac(a2-3)Gal(b1-4)GlcNAc(b1-6)[Neu5Ac(a2-3)Gal(b1-3)]GalNAc
# Outline: as §1
# [41] = biological target: Neu5Ac(a2-3)Gal(b1-4)[Fuc(a1-3)]GlcNAc(b1-3)Gal
# Outline: as §1
# [42] = biological target: Neu5Ac(a2-3)Gal(b1-4)[Fuc(a1-3)]GlcNAc(b1-3)GalNAc
# Outline: as §1
# [43] = biological target: Neu5Ac(a2-6)Gal(b1-4)GlcNAc(b1-2)Man(a1-3)[Neu5Ac(a2-6)Gal(b1-4)GlcNAc(b1-2)Man(a1-6)]Man(b1-4)GlcNAc(b1-4)GlcNAc
# Outline: as §1
# [44] = biological target: Neu5Ac(a2-6)Gal(b1-4)GlcNAc(b1-3)Gal(b1-4)GlcNAc(b1-3)Gal(b1-4)GlcNAc
# Outline: as §1
# [45] = biological target: Neu5Ac9Ac(a2-3)Gal(b1-4)GlcNAc
# Outline: as §1
binder,measurement,setting,value
B1,glycan array binding signal (z-score),[1],0.687
same,glycan array binding signal (z-score),[2],-0.715
same,glycan array binding signal (z-score),[3],0.156
same,glycan array binding signal (z-score),[4],-0.488
same,glycan array binding signal (z-score),[5],0.028
same,glycan array binding signal (z-score),[6],-0.471
same,glycan array binding signal (z-score),[7],1.87
same,glycan array binding signal (z-score),[8],3.01
same,glycan array binding signal (z-score),[9],-0.77
same,glycan array binding signal (z-score),[10],-0.151
same,glycan array binding signal (z-score),[11],-0.734
same,glycan array binding signal (z-score),[12],0.221
same,glycan array binding signal (z-score),[13],-0.491
same,glycan array binding signal (z-score),[14],0.69
same,glycan array binding signal (z-score),[15],0.709
same,glycan array binding signal (z-score),[16],-0.245
same,glycan array binding signal (z-score),[17],-0.289
same,glycan array binding signal (z-score),[18],0.053
same,glycan array binding signal (z-score),[19],-0.496
same,glycan array binding signal (z-score),[20],2.22
same,glycan array binding signal (z-score),[21],-0.606
same,glycan array binding signal (z-score),[22],-0.028
same,glycan array binding signal (z-score),[23],0.595
same,glycan array binding signal (z-score),[24],2.35
same,glycan array binding signal (z-score),[25],-0.915
same,glycan array binding signal (z-score),[26],0.532
same,glycan array binding signal (z-score),[27],-0.14
same,glycan array binding signal (z-score),[28],0.156
same,glycan array binding signal (z-score),[29],-0.083
same,glycan array binding signal (z-score),[30],-0.041
same,glycan array binding signal (z-score),[31],-0.786
same,glycan array binding signal (z-score),[32],-0.407
same,glycan array binding signal (z-score),[33],6.83
same,glycan array binding signal (z-score),[34],0.126
same,glycan array binding signal (z-score),[35],-0.427
same,glycan array binding signal (z-score),[36],2.43
same,glycan array binding signal (z-score),[37],10.6
same,glycan array binding signal (z-score),[38],3.04
same,glycan array binding signal (z-score),[39],-0.021
same,glycan array binding signal (z-score),[40],0.223
same,glycan array binding signal (z-score),[41],0.066
same,glycan array binding signal (z-score),[42],5.12
same,glycan array binding signal (z-score),[43],0.079
same,glycan array binding signal (z-score),[44],-1.67
same,glycan array binding signal (z-score),[45],2.38
